Screening results (PubChem BioAssay)
tim10-1 inh – tim10-1 yeast growth inhibition | S. cerevisiae tim10-1 ts strain growth, BacTiter-Glo, 24 h | inhibition, % at 20 µM | 330,000 compounds, 2.2% hits;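 active = inhibition of at least 40%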;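 also: mutant grown at 25 °C; 0% = DMSO wells with yeast and 100% = wells holding no yeast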
SKKanGAS inh – blocks kanamycin growth of S. pyogenes SKKanGAS strain; BacTiter-Glo, 6 h; inhibition, % at 7.5 µM; 300,000 compounds, 1.3% hits; AID 1662;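 active = mean replicate score, as percent of positive control median, at least 50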;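 also: strain carries kanamycin resistance gene driven by streptokinase promoter and grows in 40 µg/ml kanamycin; loss of luminescence reflects streptokinase promoter inhibition or plain growth inhibition; 0% = median of DMSO wells and 100% = positive control at its reference dose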
TIM10 inh – growth inhibitors of TIM10 yeast strain. S. cerevisiae TIM10 strain growth, BacTiter-Glo luminescence, 24 h. 330,000 compounds, 1.4% hits. AID 463195. inhibition, % at 10 µM;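 active = inhibition of 40% or more at the single tested concentration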;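 also: wild-type TIM10 isogenic control strain grown at permissive 25 °C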
NALP3 yeast inh – inhibitors of NALP3 inflammasome in yeast. 330,000 compounds, 0.39% hits. Yeast reconstituted NLRP3/ASC/caspase-1, beta-gal luminescence, 24 h. inhibition, % at 10 µM;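 active = inhibition of 50% or more; inactive = inhibition below 50%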;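 also: plate controls were induced DMSO wells for no effect and uninduced yeast grown without galactose for full effect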
PfHsp90 set2 – reduces growth (ATP signal) of yeast expressing P. falciparum Hsp90; inhibition, % at 9.4 µM; S. cerevisiae expressing PfHsp90, BacTiter-Glo ATP, 48 h; yeast lacking PDR1 and PDR3 efflux regulators; 310,000 compounds, 0.32% hits;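 active = every replicate shows inhibition above about 80%, whatever the replicate mean, limit read from the data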;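 also: 0% = DMSO neutral controls and 100% = 20 µM radicicol positive controls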
tim23-1 inh – inhibits growth of tim23-1 mutant yeast | S. cerevisiae tim23-1 growth, BacTiter-Glo luminescence, 24 h | inhibition, % at 20 µM | 330,000 compounds, 1.3% hits;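 active = growth inhibition of the mutant yeast at or above 50%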;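 also: temperature-sensitive mutant grown at 25 °C; plate controls were DMSO-treated mutant yeast for no effect and medium wells lacking yeast for full effect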
The depositor's hits bear a star; / = no result shown. Compounds with a hit are over-represented: about 4.5% of the library has one in this group of screens.

SMILES	tim10-1 inh	SKKanGAS inh	TIM10 inh	NALP3 yeast inh	PfHsp90 set2	tim23-1 inh
NC(=O)c1cccc2ccccc12	1	-12	2	-4	-26	-1
O=C1c2ccccc2C(=O)c2[nH]c(=O)[nH]c21	24	62*	14	22	-8	16
Nc1nc(NCCOCCO)nc(N2CCCCCC2)c1[N+](=O)[O-]	6	77*	-22	2	1	5
COc1cc2c(C#N)c(N3CCN(c4ccccc4OC)CC3)nc(N)c2c(N)n1	25	72*	33	11	-4	37
COc1ccc(/C=N\NC(=O)c2cc(O)c(O)c(O)c2)cc1COc1ccc(C(=O)OCC(C)C)cc1	23	90*	8	16	-19	29
CCOC(=O)N1CCN(C(=O)c2ccc(OC)cc2)CC1	8	2	15	-4	-11	-5
Cc1ccc2c(C)c(C(=O)Nc3ccc(S(=O)(=O)Nc4onc(C)c4C)cc3)oc2c1	6	65*	17	-2	-8	16
COc1ccc(C(=O)Nc2ccc(Cl)cc2F)cc1S(=O)(=O)N1CCCC1	13	/	-5	18	-3	20
CC(=O)c1ccc(N2CCN(c3ccccc3O)CC2)c([N+](=O)[O-])c1	25	11	7	31	-33	20
O=C(OCC(=O)c1ccc[nH]1)c1ccc([N+](=O)[O-])cc1	7	/	8	19	-5	22
CCOC(=O)C(=CNc1ccc(NC2=NCC(C)(C)S2)cc1)C(=O)OCC	17	-7	11	8	29	18
CC12CCC(CC1)C(C)(C)O2	/	100*	/	/	15	/
CCCCn1c(N)c(N(Cc2ccccc2OC)C(=O)C(C)Oc2ccc(Br)cc2)c(=O)[nH]c1=O (stereo not given)	/	/	/	/	-8	/
OC(Cn1cncn1)(c1ccc(F)cc1)c1ccc(Cl)cc1 (stereo not given)	-175	1	-60	21	94*	-342
CC(=O)c1ccc(NC(=O)c2noc(C(C)C)c2[N+](=O)[O-])cc1	11	4	28	9	-12	37
CC(C)COc1ccc(-c2nn(-c3ccccc3)cc2/C=C2/SC(=S)N(CC(=O)O)C2=O)cc1	10	72*	10	34	-7	24
Cc1c(Cl)cccc1NC(=O)CNC(=O)Cc1n[nH]c(=O)c2ccccc12	13	/	0	13	-1	4
COc1ccc(NC(=O)c2nn(C34CC5CC(CC(C5)C3)C4)cc2[N+](=O)[O-])cc1	5	8	18	12	6	19
Cc1onc(-c2ccccc2)c1C(=O)N/N=C/c1cccs1	1	-2	22	-6	8	5
O=C(CCSc1ccc(Cl)c(Cl)c1)NC12CC3CC(CC(C3)C1)C2	38	65*	28	18	1	35
Cc1ccccc1CNC(=O)C1CCCN(c2cnccn2)C1 (stereo not given)	9	-4	-4	-12	-24	5
O=C(Nc1ccc(Nc2ccncc2)cc1)c1ccc(Nc2ccnc3ccc([N+](=O)[O-])cc23)cc1[N+](=O)[O-]	/	54*	/	/	5	/
O=C(CN1C(=O)C2C3C=CC(C3)C2C1=O)OCC(=O)c1ccc(Br)cc1 (stereo not given)	8	-13	2	11	14	6
Clc1ccc2c(N/N=C/c3ccc(Br)cc3)ccnc2c1	/	113*	/	/	12	/
O=C(Nc1ccc(C(=O)NCc2ccc(F)cc2)cc1)C1=CSCCO1	30	51*	1	11	4	27
CCC(C)Sc1cccc(-c2nc3ccc(C)cn3c2NCc2ccccc2)c1 (stereo not given)	33	67*	5	23	23	6
CC(=O)c1cccc(S(=O)(=O)N2CCC(C(=O)OC3CCOC3=O)CC2)c1 (stereo not given)	-18	/	-8	18	-5	-5
Cc1cc(Oc2cnn(C(C)(C)C)c(=O)c2Cl)cc(C(C)C)c1	26	59*	9	-8	-8	25
COc1cc(Cc2cc(N)nc(N)n2)cc(OC)c1OC	21	71*	-11	24	30	11
O=C(COC(=O)c1ccc(F)c(S(=O)(=O)N2CCOCC2)c1)NCc1ccc(F)cc1	9	/	-1	11	-7	10
